From PMC5349851, “Combinatorial bZIP dimers display complex DNA-binding specificity landscapes” come the findings set out here.

Holding throughout (assay): SELEX-seq (CSI, HT-SELEX, round 3); SELEX-seq: 1x PBS (10 mM phosphate, 137 mM NaCl, 2.7 mM KCl) pH 7.6, 2.5 mM DTT, 50 ng/ul poly dI-dC, 0.1% BSA, 50 nM biotinylated bZIP (1:3 with partner for heterodimers), 100 nM library, room temperature, 1 h, 3 rounds; high values mean tight binding
Holding throughout (details): protein: recombinant;recombinant; copies: 1;1; dsDNA, one strand shown

In test [1] the target is ATF6B;ATF6B (Homo sapiens;Homo sapiens, UniProt Q99941;Q99941 316-391;316-391, |).
For test [2], the target named is ATF6;ATF6 (Homo sapiens;Homo sapiens, UniProt P18850;P18850 297-371;297-371, |).
For test [3], the target named is T1, CREB1;CREB1 (Homo sapiens;Homo sapiens, UniProt P16220;P16220 260-327;260-327, |).
T1 sequence 1: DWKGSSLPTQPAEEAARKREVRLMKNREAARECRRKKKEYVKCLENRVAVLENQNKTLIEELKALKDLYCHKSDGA
T1 sequence 2: T1 sequence 1

Test [4] has as its target T2, CREB3;CREB3 (Homo sapiens;Homo sapiens, UniProt O43889;O43889 141-221;141-221, |).
T2 sequence 1: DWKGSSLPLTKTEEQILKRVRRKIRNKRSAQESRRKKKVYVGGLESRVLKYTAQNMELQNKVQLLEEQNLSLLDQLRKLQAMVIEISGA
T2 sequence 2: T2 sequence 1

Test [5] has as its target ATF5;ATF6B (Homo sapiens;Homo sapiens, UniProt Q9Y2D1;Q99941 199-275;316-391, |).
The target of test [6] is T3, ATF5;CREBZF (Homo sapiens;Homo sapiens, UniProt Q9Y2D1;Q9NS37 199-275;195-272, |).
T3 sequence 1: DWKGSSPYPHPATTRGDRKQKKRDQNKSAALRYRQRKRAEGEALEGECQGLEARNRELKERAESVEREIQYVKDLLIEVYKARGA
T3 sequence 2: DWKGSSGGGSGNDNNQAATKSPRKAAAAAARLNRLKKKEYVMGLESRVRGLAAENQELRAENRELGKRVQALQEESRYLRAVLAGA

Chain of ATF6;ATF6 (P18850 other isoform, or with tags, fused parts or gaps |, chain 1 of 2): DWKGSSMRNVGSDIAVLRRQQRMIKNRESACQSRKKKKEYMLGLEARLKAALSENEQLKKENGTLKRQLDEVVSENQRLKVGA
Chain of ATF6;ATF6 (P18850 other isoform, or with tags, fused parts or gaps |, chain 2 of 2): as the sequence (P18850 other isoform, or with tags, fused parts or gaps |, chain 1 of 2) above
Chain of ATF6B;ATF6B (Q99941 other isoform, or with tags, fused parts or gaps |, chain 1 of 2): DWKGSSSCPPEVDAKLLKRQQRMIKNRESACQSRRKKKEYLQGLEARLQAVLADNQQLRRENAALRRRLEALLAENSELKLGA
Chain of ATF6B;ATF6B (Q99941 other isoform, or with tags, fused parts or gaps |, chain 2 of 2): as the sequence (Q99941 other isoform, or with tags, fused parts or gaps |, chain 1 of 2) above
Chain of ATF5;ATF6B (Q99941 other isoform, or with tags, fused parts or gaps |): as the sequence (Q99941 other isoform, or with tags, fused parts or gaps |, chain 1 of 2) above

Consider ATGACGTCAT, for which the binding signal in test [1] is 0.0846 relative CSI intensity (max = 1); in test [2], 0.437 relative CSI intensity (max = 1); in test [3], 0.577 relative CSI intensity (max = 1); in test [4], 0.325 relative CSI intensity (max = 1); in test [5] it was 1 relative CSI intensity (max = 1); in test [6], 1 relative CSI intensity (max = 1).
As to ATGATGCAAT, the binding signal in test [5] was 0.0122 relative CSI intensity (max = 1); in test [6], 0.00335 relative CSI intensity (max = 1).
As to ATGACGCAAT, the binding signal in test [2] was 0.00207 relative CSI intensity (max = 1); in test [4] it was 0.00195 relative CSI intensity (max = 1); in test [5] it was 0.00498 relative CSI intensity (max = 1); in test [6], 0.0123 relative CSI intensity (max = 1).
Regarding CCTGACGTCA, the binding signal is 0.00121 relative CSI intensity (max = 1) in test [1]; 0.00545 relative CSI intensity (max = 1) in test [2]; 0.0218 relative CSI intensity (max = 1) in test [3]; 0.0218 relative CSI intensity (max = 1) in test [4]; 0.0183 relative CSI intensity (max = 1) in test [5]; 0.0084 relative CSI intensity (max = 1) in test [6].
As for ATGACGTAAT, the binding signal was 0.00248 relative CSI intensity (max = 1) in test [1]; 0.0093 relative CSI intensity (max = 1) in test [2]; 0.00977 relative CSI intensity (max = 1) in test [3]; 0.0113 relative CSI intensity (max = 1) in test [4]; 0.0108 relative CSI intensity (max = 1) in test [5]; 0.0175 relative CSI intensity (max = 1) in test [6].
On to ATGACGGAAT, for which, in test [6], the binding signal is 0.0025 relative CSI intensity (max = 1).
